Calls of active or inactive are those of the source. Where a call stands in place of a potency, no number is given. The call rests on the fitted dose curve.
These molecules were tested against Estrogen receptor (Homo sapiens) (UniProt P03372) (assay: qHTS assay to identify small molecule agonists of the estrogen receptor alpha (ER-alpha) signaling pathway in the presence of an antagonist (AID 1259383; further: nearly all actives have a fitted effect of over 15% in size; on activation: top concentration of the series differs between compounds)). Conditions: VM7Luc4E2 cells, ERE-luciferase, +ICI-182,780, 22 h; series mostly up to 92.4 µM.
Source text: National Center for Advancing Translational Sciences [NCATS] NIH Chemical Genomics Center [NCGC] U.S. Environmental Protection Agency [EPA] National Institutes of Environmental Health Sciences [NIEHS] National Toxicology Program [NTP] Assay overview: Estrogen receptor (ER), a member of nuclear hormone receptor plays an important role in development, metabolic homeostasis and reproduction. Two subtypes of ER, ER-alpha and ER-beta, have similar expression patterns with some uniqueness in both types. Endocrine disrupting chemicals (EDCs) and their interactions with steroid hormone receptors like ER causes disruption of normal endocrine function. Therefore, it is important to understand the effect of environmental chemicals in ER signaling pathway. For identifying ER agonists, VM7Luc4E2 cell line has been used in the current assay. VM7Luc4E2 cell line (provided by Denison MS, University of California) endogenously expresses full-length ER-alpha and is stably transfected with a plasmid containing four estrogen responsive elements (ERE) upstream of a luciferase reporter gene. This current screening for measuring luciferase reporter gene activity using VM7Luc4E2 cells against Tox21 10K library collection is a confirmation study on agonist mode screening in presence of ER-antagonist (ICI-182,780) at 10.0nM final concentration.
Assay Protocol Summary: VM7Luc4E2 cells were cultured in phenol red free assay medium containing 10% charcoal stripped FBS for 5 days prior to the assay. The cells were dispensed at 4,000 cells in 4uL of assay medium per well into white wall/solid-bottom 1536-well plates (Corning Life Sciences, Corning, NY) using a Multidrop Combi (Thermo Fisher Scientific Inc., Waltham, MA) dispenser. After the assay plates were incubated at 37C and 5% CO2 for 24hr, 1uL of 10.0nM (final concentration) ICI-182,780 or assay buffer was added using two separate tips of Flying Reagent Dispenser (FRD, Aurora Discovery, San Diego, CA). Then 23nL of compounds dissolved in DMSO at 15 concentrations and positive controls or DMSO only was transferred to the assay plates by a Pintool station (Wako, San Diego, CA). The assay plates were incubated at 37C and 5% CO2 for 22hr. For luciferase read, 4uL/well ONE-Glo reagent (Promega Corporation, Madison, WI) was added to each well using FRD and after 30min incubation at room temperature, luminescence signal was measured on ViewLux plate reader (PerkinElmer, Shelton, CT).
Potency means the concentration at half of the fitted maximal effect.

Sequence of Estrogen receptor (Homo sapiens) (P03372 whole entry, looked up): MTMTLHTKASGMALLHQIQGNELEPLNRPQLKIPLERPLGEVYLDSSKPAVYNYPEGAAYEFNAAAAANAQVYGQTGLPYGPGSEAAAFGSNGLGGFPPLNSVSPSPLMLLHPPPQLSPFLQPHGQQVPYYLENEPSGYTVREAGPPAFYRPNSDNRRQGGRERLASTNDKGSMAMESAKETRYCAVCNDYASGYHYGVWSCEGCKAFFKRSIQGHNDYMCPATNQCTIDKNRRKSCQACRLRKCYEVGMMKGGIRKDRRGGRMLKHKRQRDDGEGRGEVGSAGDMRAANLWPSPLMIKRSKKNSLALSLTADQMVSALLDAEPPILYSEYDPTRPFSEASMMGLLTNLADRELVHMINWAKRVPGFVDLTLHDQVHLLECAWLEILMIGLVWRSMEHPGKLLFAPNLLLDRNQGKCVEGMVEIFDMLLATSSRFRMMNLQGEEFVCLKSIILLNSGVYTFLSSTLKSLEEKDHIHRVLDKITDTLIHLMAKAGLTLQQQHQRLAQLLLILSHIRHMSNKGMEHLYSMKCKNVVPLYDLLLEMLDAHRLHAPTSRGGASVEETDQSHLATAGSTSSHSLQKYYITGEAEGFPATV

| Compound | Potency | activation |
| --- | --- | --- |
| CC(=O)OCCC1CCCCC1 | inactive | – |
| COc1cc(S(=O)(=O)Nc2ccccc2)c(OC)cc1N | inactive | – |
| COC(=O)c1sccc1S(N)(=O)=O | inactive | – |
| CC1=CC[C@@H]2C[C@H]1C2(C)C | – | -0.899% [at 19 µM] (inactive) |
| O=C(c1ccccc1)c1ccc(O)cc1 | 49.1 µM (active) | – |
| CCCCOCCOC(=O)c1cccnc1 | inactive | – |
| CC(=O)OCCC(C)CC(C)(C)C (stereo not given) | inactive | – |
| Cc1cc([N+](=O)[O-])ccc1N | inactive | – |
| CCCc1nc2c(C)cc(-c3nc4ccccc4n3C)cc2n1Cc1ccc(-c2ccccc2C(=O)O)cc1 | inactive | – |
| c1ccc(CCCc2ccncc2)cc1 | inactive | – |
| COc1ccc2nc(S(=O)Cc3ncc(C)c(OC)c3C)[nH]c2c1 (stereo not given) | inactive | – |
| CN1C(CSCC(F)(F)F)Nc2cc(Cl)c(S(N)(=O)=O)cc2S1(=O)=O (stereo not given) | inactive | – |
| OCC(CO)n1cnc(-c2ccc(F)cc2)c1-c1ccnc(Oc2ccccc2)n1 | inactive | – |
| COc1ccc(CCN(C)CCCN2CCc3cc(OC)c(OC)cc3CC2=O)cc1OC | inactive | – |
| COc1cc(NCc2ccc3nc(N)nc(N)c3c2C)cc(OC)c1OC | inactive | – |
| O=C(CCS)OCC(COC(=O)CCS)(COC(=O)CCS)COC(=O)CCS | inactive | – |
| Cc1ccc(N(CC2=NCCN2)c2cccc(O)c2)cc1 | inactive | – |
| O=C(c1ccccc1)C1CCC1 | inactive | – |
| Nc1cccc2c(N)cccc12 | inactive | – |
| Nc1ccc(F)cc1 | inactive | – |

| Compound | Potency | activation |
| --- | --- | --- |
| Nc1ccc(NC(=O)c2ccc(N)cc2)cc1 | inactive | – |
| Cc1cn([C@H]2C[C@H](F)[C@@H](CO)O2)c(=O)[nH]c1=O | inactive | – |
| Cc1ccc2c(c1[N+](=O)[O-])C(=O)c1ccccc1C2=O | 3.37 µM (active) | – |
| CC(C)C(=O)OCCOc1ccccc1 | inactive | – |
| CCCCCCCC/C=C\CCCCCCCC(=O)OCCO | inactive | – |
| CCCCC[C@H](O)/C=C/[C@H]1[C@H](O)CC(=O)[C@@H]1C/C=C\CCCC(=O)O | inactive | – |
| CC(=O)OC(C)C[N+](C)(C)C (stereo not given) | inactive | – |
| CC1=C2[C@@H]([C@H](C)CC[C@H]2/C=C(\C)C(=O)O)[C@H](O)C1 | inactive | – |
| BrC(Br)C(Br)Br | inactive | – |
| CNc1c2c(nn1C)CCCC2 | inactive | – |
| CCCCC(CC)COS(=O)(=O)O (stereo not given) | inactive | – |
| Cc1ccc2c(c1)CCCN2 | inactive | – |
| [Cl][Nd]([Cl])[Cl] | inactive | – |
| CC12CC3CC(C)(C1)CC(N)(C3)C2 | inactive | – |
| C/C(C=O)=C\c1ccccc1 | inactive | – |
| SCCc1cnccn1 | inactive | – |
| Nc1c(Cl)cc(Cl)cc1[N+](=O)[O-] | inactive | – |
| CCCCCCCCCCCC(=O)OCC(O)CO (stereo not given) | inactive | – |
| c1ccc(CNc2ncnc3c2ncn3C2CCCCO2)cc1 (stereo not given) | 7.7 µM (active) | – |
| CCC(Cl)CC(Cl)C(Cl)C(Cl)C(Cl)C(C)Cl (stereo not given) | – | 11.4% [at 19 µM] (inactive) |

— PubChem BioAssay (Tox21)
